Bioassay records from PubChem BioAssay.
Compounds with a hit are over-represented: about 0.44% of the library has one in this group of screens.
EPAC1 ag – agonists of human EPAC1; O95398; EPAC1 agonist qHTS, biochemical assay; response scale: 100% = response to 6.5 mM cAMP; Potency, µM (doses to about 154 µM), for the others: top-dose activation, hits mostly activators; 360,000 tested, 0.073% active; note: nearly all actives have a fitted effect of over 60% in size
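Normalized to 6.5 mM cAMP, activity reflects EPAC1-catalysed release of BODIPY-GDP from Rap1B, followed kinetically over 30 min at 480 nm excitation, 540 nm emission. Reaction contained 100 nM EPAC1, 250 nM Rap1B-BODIPY-GDP, 50 uM GDP.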
EPAC2 agonist – EPAC2 (human) agonism; Q8WZA2; EPAC2 activation, biochemical qHTS; response scale: 100% = 6.5 mM cAMP response; Potency, µM (series often up to 154 µM), for the others: at the highest dose activation, actives largely listed as activators; 360,000 tested, 0.079% active; AID 720711; note: nearly all actives have a fitted effect of over 50% in size
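Readout is BODIPY fluorescence (480 nm excitation, 540 nm emission), which falls as labeled GDP is exchanged off Rap1B. EPAC2 at 100 nM acted on 250 nM RAP1B-BODIPY-GDP with 50 uM GDP present.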
EPAC1 antagonist – antagonists of human EPAC1 | EPAC1 GEF assay, Rap1b-BODIPY-GDP exchange fluorescence | Potency, µM (titrated, usually from 115 µM), inactives show at the highest dose activity change, negative = inhibition, actives largely listed as inhibitors | 360,000 tested, 0.14% active | AID 720709;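 note: plate controls were vehicle for no effect and positive control for full effect; nearly all actives have a fitted effect of over 50% in size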
EPAC2 antagonist – antagonists of human EPAC2. Q8WZA2. AID 720708. 360,000 tested, 0.18% active. EPAC2 GEF exchange of Rap1B-BODIPY-GDP, fluorescence. Potency, µM (series often up to 114 µM), for the others: at the highest dose activity, negative = inhibition, most hits filed as inhibitors; note: % is set by controls: 0 for no effect and ±100 for the full control effect; nearly all actives have a fitted effect of over 45% in size
USP1-UAF1 inh – blocks the human USP1/UAF1 deubiquitinase complex. AID 743255. Potency, µM (series often up to 57.1 µM), for inactives: at the highest dose activity change, negative = inhibition, actives largely listed as inhibitors. O94782. 390,000 tested, 0.23% active. recombinant USP1/UAF1, Ub-Rhodamine cleavage fluorescence; note: % is set by controls: 0 for no effect and ±100 for the full control effect; nearly all actives have a fitted effect of over 60% in size
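USP1/UAF1 complex at 1 nM was preincubated with compound for 15 min at room temperature, then Ub-Rho substrate (150nM final) was added. Fluorescence (480/540 nm) was read kinetically, 6 reads every 60 seconds.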
An asterisk follows results filed as active; ? = inconclusive; . = no result shown. Calls come from the whole dose curve; as a rule, active = well fitted curve in the direction sought with a large enough effect; inconclusive = small, poorly fitted or top-dose-only effect, or another doubt; inactive = no such curve, though single readings can be large; an effect the other way counts as inactive or inconclusive. Potency is the fitted concentration of half-maximal effect.

SMILES	EPAC1 ag	EPAC2 agonist	EPAC1 antagonist	EPAC2 antagonist	USP1-UAF1 inh
O=C(CN1C(=O)NC2(CCOc3ccccc32)C1=O)N1CCCCC1 (stereo not drawn)	2.5%	3.5%	-3.4%	-3.7%	5.6%
Cc1cc(SCC(=O)c2ccc(O)c(O)c2)nc2ccccc12	12.5%	19.2%	28.2µM*	-29.6%	-10.2%
CC(C)N1CCc2c(sc(NC(=O)c3ccc(S(=O)(=O)N(C)C4CCCCC4)cc3)c2C(N)=O)C1	.	.	.	.	-17.9%
CCN(CC)S(=O)(=O)c1ccc(C(=O)OCCN2C(=O)c3cccc4c(N5CCOCC5)ccc(c34)C2=O)cc1	?	-68.3%	48.9%	117.9%	?
CCCCCC/C(C)=C1/SC(=S)NC1=O	-3.0%	4.5%	-29.3%	-22.1%	-13.8%
O=C1CCc2cc(NS(=O)(=O)c3ccc([N+](=O)[O-])cc3)cc3c2N1CCC3	-10.6%	0.4%	14.7%	4.2%	-16.6%
Nc1c(N2CCCC2)cc(Cl)c2nonc12	7.1%	?	?	?	15.8µM*
COc1cc(C(=O)c2ccccc2)c([N+](=O)[O-])cc1OC	-9.2%	3.4%	-2.7%	79.4µM*	-13.7%
N#C/C(=C/c1ccc(N2CCCCCC2)o1)c1ccc(Cl)cc1	1.6%	9.8%	6.4%	10.4%	?
CCCN(c1ccccc1F)S(=O)(=O)c1c[nH]c(C(=O)OC)c1	-0.3%	1.2%	20.9%	-3.5%	-23.4%
COc1ccc(C(=O)NC(=S)NCc2ccco2)cc1	-1.4%	14.5%	-23.9%	2.2%	-3.7%
CC(C)Cc1csc(NC(=O)c2ccc(Cl)cc2)c1C(=O)O	-10.7%	-4.1%	17.8µM*	-1.3%	-10.0%
O=c1c2ccccc2nc2n1CCC2	8.9%	-0.8%	?	1.9%	-11.5%
CCNc1nc(NC(C)(C)C)nc(N2CCCCC2)n1	-5.8%	-9.6%	-10.4%	2.6%	-11.7%
CCOC(=O)c1cc(-c2ccc(/C=C3/C(=O)N(c4ccc(C(=O)O)cc4)N=C3C)o2)ccc1Cl	6.6%	1.9%	35.5µM*	2.6%	-25.3%
COc1ccccc1Cn1c(=O)oc2ccc(C)cc21	-7.2%	6.4%	-13.9%	28.2µM*	-19.3%
O=C1c2cccc3c(O)ccc(c23)C(=O)N1Cc1ccccc1	100µM*	89.1µM*	227.0%	276.7%	6.31µM*
CC(C)(C)c1nc(NCCO)c2nnn(Cc3ccccc3)c2n1	-1.1%	7.1%	-20.5%	-13.4%	-11.6%
CCOC(=O)Cn1c(=O)oc2cc(S(=O)(=O)N3CCN(c4cccc(C)c4C)CC3)ccc21	.	.	.	.	-11.8%
O=c1[nH]nc(CNc2ccc(O)cc2)c2ccccc12	9.6%	0.1%	35.5µM*	7.4%	?
CC1=Nc2ccccc2/C1=C/c1sc(=S)n(-c2cccc(C(=O)O)c2)c1O	-13.9%	3.5%	56.2µM*	?	28.2µM*
CS(=O)(=O)c1ccc2nc(NC(=O)C3CCCO3)sc2c1 (stereo not drawn)	4.6%	-2.8%	3.0%	3.7%	-5.4%
NC(=O)C1CCN(C2=C(Cl)C(=O)c3ccccc3C2=O)CC1	5.7%	2.8%	-21.4%	-14.5%	31.6µM*
Cc1c(N=C2C=CC(=O)c3ccccc32)c(=O)n(-c2ccccc2)n1C	15.5%	25.0%	?	-13.8%	31.6µM*
COc1ccc(-n2nc(C(=O)NCCc3cccc(C)c3)c3c4ccccc4n(C)c3c2=O)cc1Cl	.	.	.	.	4.1%
SMILES	EPAC1 ag	EPAC2 agonist	EPAC1 antagonist	EPAC2 antagonist	USP1-UAF1 inh
O=C1CCn2c1c(O)c1ccccc1c2=O	13.2%	31.7%	-0.3%	0.8%	5.01µM*
CC1=NN(C(N)=S)C(=O)C1N=Nc1ccc([N+](=O)[O-])cc1 (stereo not drawn)	13.7%	-13.4%	-25.5%	?	-22.6%
Cc1cc(NC(=O)COC(=O)C(C)Oc2ccc(Cl)cc2Cl)no1 (stereo not drawn)	12.6%	3.2%	?	?	3.3%
O=C(O)c1ccc(N/N=C/c2c(F)cccc2Cl)cc1	-6.6%	-7.2%	11.5%	39.8µM*	-22.4%
CC(=O)CC1(OC(C)=O)C(=O)N(C)c2ccccc21 (stereo not drawn)	-2.2%	-3.8%	0.3%	0.5%	-10.7%
O=C1CCc2cc(NS(=O)(=O)c3ccc([N+](=O)[O-])cc3)cc3c2N1CC3	79.4µM*	5.3%	-7.8%	9.6%	-7.3%
Cc1cccc2sc(=S)[nH]c12	3.0%	10.6%	1.5%	-18.7%	.
Cc1ccc(-c2cc(C(=O)Nc3ccc4c(c3)OCCO4)c3ccccc3n2)cc1	7.7%	7.94µM*	-5.4%	-13.5%	?
CCOC(=O)C1CCN(C(=O)Nc2ccc3nc(-c4ccco4)c(-c4ccco4)nc3c2)CC1	-1.3%	2.7%	?	3.3%	?
Cc1cccc(S(=O)(=O)NC(=O)C2(C)CCN2C(=O)Cc2cc(F)ccc2F)c1 (stereo not drawn)	-10.8%	8.5%	100µM*	-11.2%	.
CN(C)c1ccc(C=c2c3ccccc3n3c2cc(-c2ccccc2)[n+]3C)cc1	15.6%	11.3%	-15.4%	-1.3%	17.8µM*
COc1cc(/C=N/NC(=O)C(Cc2c[nH]c3ccccc23)NC(=O)OCc2ccccc2)cc([N+](=O)[O-])c1O (stereo not drawn)	-5.8%	-14.4%	79.4µM*	-16.0%	?
COc1ccc(N=Cc2cc(Cc3ccccc3Cl)cc([N+](=O)[O-])c2O)cc1OC	-7.9%	7.1%	-16.0%	-10.8%	?
COc1ccccc1C(=O)NNC(=O)CCCN1C(=O)/C(=C/c2cccs2)SC1=S	1.6%	100µM*	6.6%	14.8%	-28.8%
C[C@@H]1CN([C@@H](C)CO)C(=O)c2cc(Br)cnc2O[C@@H]1CN(C)S(C)(=O)=O	-13.2%	-6.9%	0.3%	5.5%	-25.6%
CCc1cccc(NC(=O)COC(=O)/C=C/c2cccs2)c1	112µM*	-2.2%	-15.0%	4.1%	-22.6%
Cc1csc2nc(COc3ccc(NC(=O)c4ccccc4F)cc3)cc(=O)n12	.	.	.	.	-7.8%
C#Cc1ccc([C@H]2C=C(C(=O)NCc3ccccc3)O[C@@H](OCC)[C@@H]2CCCO)cc1	-18.7%	-5.1%	-26.6%	25.1µM*	-23.5%
CC(C)N1CCc2c(sc(NC(=O)c3ccc(S(=O)(=O)N4CCOCC4)cc3)c2C#N)C1	-4.1%	100µM*	-9.2%	20.5%	?
COc1cccc(NC(=O)CN(CCc2ccccc2)S(=O)(=O)c2ccc(Cl)cc2)c1	.	.	.	.	2.1%
COc1cc2cc(Oc3ccc4ccc(=O)oc4c3)c(=O)oc2cc1OC(C)=O	-8.6%	4.6%	3.0%	0.6%	-19.9%
